# Screening results from PubChem BioAssay.
# This excerpt belongs to a sample that is enriched for hits.
# IDE exosite inh: exo-site inhibitors of human insulin-degrading enzyme. P14735. purified IDE, FL-6b probe fluorescence polarization; hits give low values. z-score at 20 µM. actives 6.3% (n = 17,000). AID 1259349;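 active means z-score of -3 or lower, meaning strong loss of probe binding signal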;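 further: His-tagged human IDE residues 42-1019 made in E. coli with 30 nM FL-6b probe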
# Target sequence (P14735 42-1019 limits assumed): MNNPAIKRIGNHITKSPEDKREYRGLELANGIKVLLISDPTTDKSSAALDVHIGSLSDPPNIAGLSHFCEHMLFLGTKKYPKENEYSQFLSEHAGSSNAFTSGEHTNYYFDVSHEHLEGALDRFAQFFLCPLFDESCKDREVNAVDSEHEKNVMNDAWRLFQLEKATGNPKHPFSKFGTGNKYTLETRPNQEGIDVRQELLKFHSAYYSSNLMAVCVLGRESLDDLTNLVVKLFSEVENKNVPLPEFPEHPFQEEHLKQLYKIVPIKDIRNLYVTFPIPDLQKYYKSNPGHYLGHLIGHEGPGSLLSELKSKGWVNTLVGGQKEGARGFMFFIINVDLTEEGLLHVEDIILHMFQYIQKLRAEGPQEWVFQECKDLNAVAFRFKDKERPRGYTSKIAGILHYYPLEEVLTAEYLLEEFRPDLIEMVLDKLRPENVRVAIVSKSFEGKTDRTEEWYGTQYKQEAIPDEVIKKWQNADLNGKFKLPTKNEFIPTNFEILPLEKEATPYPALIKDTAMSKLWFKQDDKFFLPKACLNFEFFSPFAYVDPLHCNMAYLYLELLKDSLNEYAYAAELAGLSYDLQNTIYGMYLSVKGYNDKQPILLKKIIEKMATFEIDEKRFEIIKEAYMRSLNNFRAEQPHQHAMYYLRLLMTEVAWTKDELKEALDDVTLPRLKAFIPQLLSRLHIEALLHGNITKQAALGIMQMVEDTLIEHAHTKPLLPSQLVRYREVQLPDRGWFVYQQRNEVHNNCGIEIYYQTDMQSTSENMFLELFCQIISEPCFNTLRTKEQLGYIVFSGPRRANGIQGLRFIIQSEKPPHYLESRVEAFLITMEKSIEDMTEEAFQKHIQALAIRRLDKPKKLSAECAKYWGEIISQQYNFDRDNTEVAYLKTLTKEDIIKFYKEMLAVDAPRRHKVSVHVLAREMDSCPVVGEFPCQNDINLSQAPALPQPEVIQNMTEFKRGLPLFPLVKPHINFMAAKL
# * marks the source's active call; other numbers are inactive results; ! = not confirmed by another sample.
SMILES,IDE exosite inh
O=C(C1CCOCC1)N1CC(=O)N2[C@@H](CO)[C@H](c3ccc(Br)cc3)[C@@H]2C1,4.19
CCS(=O)(=O)N(C)C[C@@H]1N[C@H](CO)[C@@H]1c1ccc(C#CC2CCCC2)cc1,4.29
O=C(C1CCOCC1)N1CC(=O)N2[C@H](CO)[C@@H](c3ccc(Br)cc3)[C@H]2C1,0.54
O=C(Nc1ccc(F)cc1)N1C[C@H]2[C@@H](c3ccccc31)[C@@H](CO)N2C(=O)c1ccncc1,3.05
CCS(=O)(=O)N1CCCCN2[C@H](CO)[C@@H](c3ccc(C#Cc4ccccn4)cc3)[C@@H]2C1,-0.474
Cc1ccc(-c2ccc([C@H]3[C@@H](CO)N4C(=O)CN(C(=O)Nc5ccc(F)cc5)C[C@H]34)cc2)cc1,1.58
CN(C)CC(=O)N1C[C@@H]2N[C@H](C1)C2c1ccc(-c2ccccc2F)cc1 (some centres not stated),0.85
CC(=O)N1CCCCN2[C@H](C1)[C@H](c1ccc(-c3ccccc3)cc1)[C@@H]2CO,0.469
O=C(C[C@@H]1CC[C@H]2[C@@H](COC[C@@H](O)CN2Cc2cc(F)ccc2F)O1)NCc1ccc(Oc2ccccc2)cc1,0.185
CC(C)NC(=O)N1CCCCN2[C@H](CO)[C@@H](c3ccc(C#Cc4ccccc4)cc3)[C@H]2C1,-9.21*
CO[C@H]1CC[C@H]2CCN(C)C(=O)[C@H](C)N(C)C(=O)c3cccc(C#N)c3OC[C@H]1O2,0.398
O=C(C[C@H]1C[C@@H]2c3cc(NC(=O)C4CCOCC4)ccc3O[C@@H]2[C@H](CO)O1)NCc1cccnc1,1.18
Cc1ccccc1-c1ccc([C@H]2[C@H]3CN(C(=O)Nc4cccc(F)c4)CC(=O)N3[C@H]2CO)cc1,-0.759
Cn1cnc(S(=O)(=O)N2CCCCN3[C@H](CO)[C@@H](c4ccc(-c5ccccc5)cc4)[C@H]3C2)c1,1.31
CC(=O)N1CCCCN2[C@@H](CO)[C@@H](c3ccc(-c4cccc(C)c4)cc3)[C@@H]2C1,-2.41
COCCNC(=O)C[C@@H]1CC[C@@H]2[C@H](COC[C@H](O)CN2C(=O)c2cc(Cl)cc(Cl)c2)O1,-0.85
CC(C)C#Cc1ccc([C@H]2[C@@H](C#N)N(C(=O)C3CC3)[C@@H]2CO)cc1,-0.735
C(=C\c1ccc(C2[C@@H]3CN(Cc4ccccn4)C[C@H]2N3)cc1)/c1ccccc1 (some centres not stated),-5.19*
Cc1ccccc1-c1ccc([C@H]2[C@@H](CO)N3C(=O)CN(C(=O)Nc4ccc(F)cc4)C[C@@H]23)cc1,-10.1*
CCCC#Cc1ccc([C@@H]2[C@H](CO)N3C(=O)CN(C(=O)c4ccccn4)C[C@@H]23)cc1,-3.22*
O=C(c1ccncc1)N1C[C@@H]2N[C@H](C1)C2c1ccc(/C=C/c2ccccc2)cc1 (some centres not stated),-13.8*!
COc1ccccc1-c1ccc([C@H]2[C@@H](CO)N3CCCCN(C(=O)NC4CCCC4)C[C@@H]23)cc1,-9.33*
O=C(CN1CCOCC1)N1CCCCN2[C@H](C1)[C@@H](c1ccc(Br)cc1)[C@@H]2CO,1.09
Cc1ccc(-c2ccc([C@@H]3[C@H]4CN(C(=O)c5ccncc5)CCCCN4[C@H]3CO)cc2)cc1,-2.56
O=C(Nc1ccccc1F)N1CC(=O)N2[C@H](CO)[C@H](c3ccc(C#Cc4ccccc4)cc3)[C@H]2C1,-1.86
SMILES,IDE exosite inh
O=C1CNC[C@@H]2[C@H](c3ccc(C4=CCCCC4)cc3)[C@H](CO)N12,1.92
O=C(NC1CCCC1)N1CCCCN2[C@H](CO)[C@@H](c3ccc(-c4ccccc4)cc3)[C@H]2C1,1.83
Cc1cccc(-c2ccc([C@H]3[C@@H](CO)N4CCCCN(Cc5cccnc5)C[C@@H]34)cc2)c1,-1.8
CC(C)C#Cc1ccc([C@@H]2[C@H]3CN(C(=O)Nc4ccccc4)CCCCN3[C@H]2CO)cc1,3.09
O=C(Nc1ccccc1)N1CC(=O)N2[C@H](C1)[C@@H](c1ccc(-c3ccc(F)cc3)cc1)[C@@H]2CO,-0.87
O=C(C[C@H]1C[C@H]2c3cc(NC(=O)c4ccc5c(c4)OCO5)ccc3O[C@H]2[C@@H](CO)O1)NCCN1CCCCC1,-0.422
OC[C@@H]1[C@H](c2ccc(-c3ccccc3F)cc2)[C@H]2CN(Cc3cncnc3)CCCCN12,-1.71
OC[C@H]1[C@@H](c2ccc(C#Cc3ccccc3)cc2)[C@@H]2CN(CC3CCOCC3)CCCCN12,-5.38*
CN(C)CC(=O)N[C@@H]1C=C[C@@H](CC(=O)NCc2ccc(Cl)cc2)O[C@H]1CO,0.852
CC(=O)NC[C@H]1[C@@H](c2ccc(-c3cccnc3)cc2)[C@H](CO)N1C(=O)C1CCC1,0.853
Cc1ccccc1-c1ccc([C@@H]2[C@H](CO)N3C(=O)CN(C(=O)NC4CCCC4)C[C@@H]23)cc1,-8.13*
COc1ccc(-c2ccc([C@@H]3[C@H](C#N)N(C(=O)NC(C)C)[C@H]3CO)cc2)cc1,0.0838
CCN(C[C@@H]1[C@@H](c2ccccc2)[C@H](CO)N1CC1CC1)C(=O)c1ccccn1,1.12
O=S(=O)(c1ccccc1)N1CCCCN2[C@H](CO)[C@H](c3ccc(C#Cc4ccccc4)cc3)[C@@H]2C1,3.68
COc1ccccc1CN1C[C@@H]2N[C@H](C1)C2c1ccc(-c2ccccc2OC)cc1 (some centres not stated),-10.1*
N#C[C@H]1[C@@H](c2ccc(-c3cccnc3)cc2)[C@@H](CO)N1C(=O)Nc1ccc(F)cc1,0.519
COc1cccc(-c2ccc([C@H]3[C@@H](CO)N4CCCCN(C(=O)NC(C)C)C[C@H]34)cc2)c1,-8.13*
O=C(Cc1cccnc1)N1CC(=O)N2[C@H](C1)[C@@H](c1ccc(-c3cccc(F)c3)cc1)[C@@H]2CO,-6.96*
CCC(=O)N1CC(=O)N2[C@H](CO)[C@H](c3ccc(C#CCc4ccccc4)cc3)[C@H]2C1,-3.56*
O=C(c1ccc(F)cc1)N1CC(=O)N2[C@H](CO)[C@H](c3ccc(C#CC4CCCCC4)cc3)[C@H]2C1,3.48
O=C(c1ccc(F)cc1)N1CC(=O)N2[C@H](CO)[C@@H](c3ccc(/C=C/c4ccccc4)cc3)[C@H]2C1,2
CN1C(=O)c2cc(NC(=O)Nc3ccccc3Cl)ccc2OC[C@@H]2O[C@H](CC(=O)O)CC[C@H]21,-0.651
COc1ccc(S(=O)(=O)N(C)C[C@@H]2Oc3ncccc3C(=O)N([C@H](C)CO)C[C@@H]2C)cc1,-0.451
COc1ccc(-c2ccc3c(c2)[C@@H]2[C@@H](CCN2C(=O)Nc2ccccc2OC)[C@@H](CO)N3C)cc1,0.175
COc1ccccc1-c1ccc([C@@H]2[C@@H](CO)N3CCCCN(C(=O)CN4CCOCC4)C[C@H]23)cc1,1.85
SMILES,IDE exosite inh
Cn1cnc(S(=O)(=O)N2CCCCN3[C@H](CO)[C@@H](c4ccc(-c5cccc(F)c5)cc4)[C@@H]3C2)c1,-3.68*
O=C(CN1CCOCC1)N1CCCCN2[C@H](CO)[C@@H](c3ccc(-c4ccccc4F)cc3)[C@H]2C1,1.56
O=C(c1ccc(F)cc1)N1CC(=O)N2[C@@H](CO)[C@H](c3ccc(-c4ccccc4)cc3)[C@@H]2C1,-1.34
O=C(C1CC1)N1CC(=O)N2[C@H](CO)[C@H](c3ccc(-c4cccnc4)cc3)[C@@H]2C1,0.979
O=C(NC1CCCC1)N1CCCCN2[C@H](CO)[C@H](c3ccc(-c4ccncc4)cc3)[C@@H]2C1,4.73
Cc1ccccc1-c1ccc([C@H]2[C@@H](CO)N3CCCCN(S(=O)(=O)c4cn(C)cn4)C[C@@H]23)cc1,-3.44*
CC(C)CC#Cc1ccc([C@@H]2[C@@H](CO)N3CCCCN(S(=O)(=O)Cc4ccccc4)C[C@@H]23)cc1,4.21
